# Inconclusive results are not listed. Activity calls are given as the source filed them. Calls come from the whole dose curve; as a rule, active = well fitted inhibition curve with a large enough effect; inconclusive = small, poorly fitted or top-dose-only effect; inactive = flat fitted curve, though single readings scatter. Peptide text beside a SMILES is read from it.
# Test system: P94_40
# Assay: qHTS profiling for inhibitors of Plasmodium falciparum proliferation (AID 504749); note: nearly all actives have a fitted effect of over 60% in size;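 for activity, negative = inhibition: 0% = DMSO vehicle and full inhibition = artemisinin control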
# Conditions: P. falciparum in erythrocytes, SYBR Green DNA, 72 h; series mostly up to 12.8 µM; activity, negative = inhibition: at the top concentration
# How it was run: (§1)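 P. falciparum-infected erythrocytes (0.3% parasitemia, 2.5% hematocrit) incubated with compound 72 h at 37 C, 5% CO2. Parasite DNA detected by SYBR Green after lysis, overnight at room temperature; normalised to 0.29 uM artemisinin and DMSO.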
# Potency is the fitted concentration of half-maximal effect.
Structure (SMILES),"activity, negative = inhibition",Potency
CC1CCC(C(C)C)C(=O)C1 (centres undefined),3.4% [at 28.7 µM] (inactive),–
CC(=O)N[C@H](CC(C)C)C(=O)O,-0.176% [at 28.7 µM] (inactive),–
COc1ccc2cc(C(C)CO)ccc2c1 (centres undefined),13% [at 28.7 µM] (inactive),–
COc1ccc2cc1Oc1ccc(cc1)CC1c3c(cc4c(c3Oc3cc5c(cc3OC)CCN(C)C5C2)OCO4)CCN1C (centres undefined),–,8910 nM (active)
CNC1C(OC2C(O[C@@H]3C(O)C(O)[C@@H](N=C(N)N)C(O)C3N=C(N)N)OC(C)[C@@]2(O)CO)OC(CO)C(O)C1O (some centres undefined),-3.12% [at 28.7 µM] (inactive),–
CC1C2CCC3C4CC=C5CC(N(C)C)CC[C@@]5(C)C4CC[C@@]32CN1C (some centres undefined),7.31% [at 28.7 µM] (inactive),–
C[C@]12C=CC(=O)C=C1CCC1C2C(O)C[C@]2(C)C1CC[C@]2(O)C(=O)CO (some centres undefined),11.1% [at 28.7 µM] (inactive),–
COc1ccc2c(c1)N(C[C@@H](C)CN(C)C)c1ccccc1S2,-26.6% (inactive),–
CCOC(=O)C1=CC(OC(CC)CC)C(NC(C)=O)C(N)C1 (centres undefined),12.8% [at 28.7 µM] (inactive),–
CN(C)CCc1c[nH]c2ccc(CC3COC(=O)N3)cc12 (centres undefined),8.5% [at 28.7 µM] (inactive),–
NCC1CCC(N)C(O[C@@H]2C(O)[C@H](O[C@H]3OC(CO)C(O)C(N)C3O)[C@@H](N)C[C@H]2N)O1 (some centres undefined),16.8% [at 28.7 µM] (inactive),–
OCC1O[C@H](OC2C(CO)O[C@@](O)(CO)C2O)C(O)C(O)C1O (some centres undefined),2.13% [at 28.7 µM] (inactive),–
CC1(C)OC2CO[C@]3(COS(N)(=O)=O)OC(C)(C)OC3C2O1 (some centres undefined),16.8% [at 28.7 µM] (inactive),–
CC(=O)OC1CCC2C3CCc4cc(O)ccc4C3CCC12C (centres undefined),-19.1% [at 28.7 µM] (inactive),–
CN(C)CCCOC1C(C(O)CO)OC2OC(C)(C)O[C@@H]21 (some centres undefined),6.23% [at 28.7 µM] (inactive),–
COc1cc(C2c3cc4c(cc3C(O[C@@H]3OC5COC(c6cccs6)OC5C(O)C3O)C3COC(=O)C23)OCO4)cc(OC)c1O (some centres undefined),–,1260 nM (active)

# Test system: PAD
# Assay: as above
# Conditions: P. falciparum in erythrocytes, SYBR Green DNA, 72 h; series mostly up to 12.8 µM; activity, negative = inhibition: at the top concentration
# How it was run: as §1
Structure (SMILES),"activity, negative = inhibition",Potency
CCC(C)C(=O)OC1CCC=C2C=CC(C)C(CCC3CC(O)CC(=O)O3)[C@@H]21 (some centres undefined),5.28% [at 28.7 µM] (inactive),–
C[C@]1(c2ccccc2)OC(C(=O)O)=CC1=O,0.914% [at 28.7 µM] (inactive),–
OCC1OC([S-])[C@H](O)C(O)C1O.[Au+] (some centres undefined),-14.6% [at 28.7 µM] (inactive),–
COC(=O)N/N=C/C1=C[N+](=O)c2ccccc2[N+]1=O,2.4% [at 28.7 µM] (inactive),–
CN1CC(=O)N=C1N,14.6% [at 28.7 µM] (inactive),–
CNC1CC(N)[C@H](O)[C@@H](O[C@@H]2OC(CO)C3OC4(OC(C(N)CO)C(O)C(O)C4O)O[C@@H]3[C@H]2O)C1O (some centres undefined),13.5% [at 28.7 µM] (inactive),–
COC1C=CO[C@@]2(C)Oc3c(C)c(O)c4c(O)c(c(C=NN5CCN(C)CC5)c(O)c4c3C2=O)NC(=O)/C(C)=C\C=CC(C)C(O)[C@@H](C)C(O)C(C)[C@H](OC(C)=O)C1C (some centres undefined),–,282 nM (active)
CC(=O)N[C@@H]1C(O)OC(CO)C(O)C1O (some centres undefined),9.71% [at 28.7 µM] (inactive),–
CCC(CCC(C)C1CCC2C3CC=C4CC(O)CC[C@@]4(C)C3CC[C@@]12C)C(C)C (some centres undefined),2.25% [at 28.7 µM] (inactive),–
O=C1OC(CO)C(O)C(O)C1O (centres undefined),14.3% [at 28.7 µM] (inactive),–
COc1ccc(CC(N)C(=O)NC2C(CO)OC(n3cnc4c(N(C)C)ncnc43)C2O)cc1 (centres undefined),–,447 nM (active)
CCCC(=O)O[C@]1(C(=O)CO)CCC2[C@@H]3CCC4=CC(=O)CC[C@]4(C)C3C(O)C[C@]21C (some centres undefined),4.74% [at 28.7 µM] (inactive),–
COC(=O)C(Cc1ccccc1)NC(=O)C(N)CC(=O)O (stereo not drawn) (H-Asp-Phe-OMe; configuration not given here),15.1% [at 28.7 µM] (inactive),–
CC[C@@]12CCCN3CCc4c(n(c5ccccc45)[C@](O)(C(=O)OC)C1)C32 (some centres undefined),0.27% [at 28.7 µM] (inactive),–
CC1(C)SC2C(N3C(=O)C(c4ccccc4)NC3(C)C)C(=O)N2C1C(=O)O (centres undefined),4.75% [at 28.7 µM] (inactive),–
CC1CCC(C(C)C)C(=O)C1 (centres undefined),13.3% [at 28.7 µM] (inactive),–
CC(=O)N[C@H](CC(C)C)C(=O)O,5.25% [at 28.7 µM] (inactive),–
CC(C)C1CCC(C(=O)NC(Cc2ccccc2)C(=O)O)CC1 (centres undefined),10.6% [at 28.7 µM] (inactive),–
COc1ccc2cc(C(C)CO)ccc2c1 (centres undefined),6.52% [at 28.7 µM] (inactive),–
COc1ccc2cc1Oc1ccc(cc1)CC1c3c(cc4c(c3Oc3cc5c(cc3OC)CCN(C)C5C2)OCO4)CCN1C (centres undefined),–,8910 nM (active)
CC1C2CCC3C4CC=C5CC(N(C)C)CC[C@@]5(C)C4CC[C@@]32CN1C (some centres undefined),3.19% [at 28.7 µM] (inactive),–
C[C@]12C=CC(=O)C=C1CCC1C2C(O)C[C@]2(C)C1CC[C@]2(O)C(=O)CO (some centres undefined),11.5% [at 28.7 µM] (inactive),–
COc1ccc2c(c1)N(C[C@@H](C)CN(C)C)c1ccccc1S2,-9.76% (inactive),–
CCOC(=O)C1=CC(OC(CC)CC)C(NC(C)=O)C(N)C1 (centres undefined),5.69% [at 28.7 µM] (inactive),–
CN(C)CCc1c[nH]c2ccc(CC3COC(=O)N3)cc12 (centres undefined),8.66% [at 28.7 µM] (inactive),–
NCC1CCC(N)C(O[C@@H]2C(O)[C@H](O[C@H]3OC(CO)C(O)C(N)C3O)[C@@H](N)C[C@H]2N)O1 (some centres undefined),8.66% [at 28.7 µM] (inactive),–
OCC1O[C@H](OC2C(CO)O[C@@](O)(CO)C2O)C(O)C(O)C1O (some centres undefined),6.06% [at 28.7 µM] (inactive),–
CC1(C)OC2CO[C@]3(COS(N)(=O)=O)OC(C)(C)OC3C2O1 (some centres undefined),0.273% [at 28.7 µM] (inactive),–

# Source: PubChem BioAssay (NCATS)
